# Results published in PubChem BioAssay (NCATS).
# A number with no mark means an inactive call. Inconclusive results are not listed. A call without a number means that no potency is given here. Calls of active or inactive are those of the source. Calls come from the whole dose curve; as a rule, active = well fitted curve in the direction sought with a large enough effect; inconclusive = small, poorly fitted or top-dose-only effect, or another doubt; inactive = no such curve, though single readings can be large; an effect the other way counts as inactive or inconclusive.
# How the values were obtained:
# [1] = target: Phospholipid hydroperoxide glutathione peroxidase GPX4 (Homo sapiens) (UniProt P36969); test: Primary qHTS Assay for Inhibitors of Recombinant Selenoprotein Glutathione Peroxidase 4 (GPX4) (AID 1845192); note: nearly all actives have a fitted effect of over 65% in size; for activity change, negative = inhibition: series mostly up to about 50 µM
# Sequence of Phospholipid hydroperoxide glutathione peroxidase GPX4 (Homo sapiens) (P36969 whole entry, looked up): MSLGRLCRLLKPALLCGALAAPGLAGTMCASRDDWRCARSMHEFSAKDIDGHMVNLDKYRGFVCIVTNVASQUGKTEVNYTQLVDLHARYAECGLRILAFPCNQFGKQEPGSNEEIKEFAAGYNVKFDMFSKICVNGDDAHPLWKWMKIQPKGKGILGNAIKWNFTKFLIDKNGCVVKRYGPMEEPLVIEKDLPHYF
# Method in brief: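 qHTS, GR-coupled: GPX4 200 nM + cpd 30 min RT → GSH 1 mM, NADPH 0.5 mM, GR 100 nM → CHP 0.5 mM start; fluor 340/450 at t0 and t15 min; no-enzyme wells as control.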
# [2] = Primary fluorescence-based thiol-reactive (MSTI) qHTS assay for identification of artifact compounds. (AID 1845221); note: nearly all actives have a fitted effect of over 65% in size;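 for activity change, negative = thiol reactive: series mostly up to about 54 µM; thiol-reactive compounds lower the probe fluorescence signal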
# Method in brief: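 qHTS titration of compound; 4 uM MSTI, PBS pH 7.4, 2% DMSO; 1 h RT, dark; fluorescence 525/598 nm; normalized to Acetyl-MSTI and MSTI; 4-parameter Hill fit.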
# [3] = test system: Nanoluciferase (engineered Oplophorus gracilirostris luciferase); test: Primary Nanoluciferase (NLuc) qHTS assay for identification of artifact compounds. (AID 1845222);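 for activity, negative = inhibition: NLuc secreted into diluted conditioned medium of S16 cells; series mostly up to about 54 µM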
# Method in brief: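 Using secreted nanoluciferase in S16 culture medium (0.22 um filtered, 1:55 dilution), compounds were preincubated 15 min at RT. Signal was generated with Nano-Glo reagent (1:100) over 5 min.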
# [4] = target: Luciferin 4-monooxygenase (Photinus pyralis) (UniProt P08659); test: Primary firefly luciferase (FLuc) qHTS assay for identification of artifact compounds. (AID 1845220); note: nearly all actives have a fitted effect of over 60% in size; for activity change, negative = inhibition: series mostly up to about 54 µM
# Method in brief: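 In this counter-screen for luciferase artifacts, test compounds met substrate (10 uM each luciferin and ATP) before 10 nM enzyme started the reaction. Light output was measured 5 min later.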
# Potency is the fitted concentration of half-maximal effect.
smiles,measurement,setting,value
O=C(c1ccc(C#Cc2cccc(F)c2)cn1)N1CC2CC2C1 (stereo not given),Potency,[1],inactive
same,Potency,[2],inactive
same,Potency,[3],inactive
CC1=CC(=O)C2C(C)(C)CC(O)CC2(C)C1CO (stereo not given),Potency,[1],inactive
same,Potency,[4],inactive
same,Potency,[3],inactive
c1ccc(Nc2nc3c(s2)CCCc2[nH]ncc2-3)nc1,Potency,[1],inactive
same,Potency,[4],8.49 µM (active)
same,Potency,[2],1.5 µM (active)
same,Potency,[3],inactive
COC(=O)[C@@]1(C)CC[C@]2(C(=O)O[C@@H]3O[C@H](CO)[C@@H](O)[C@H](O)[C@H]3O)CC[C@]3(C)C(=CCC4[C@@]5(C)CC[C@H](O[C@@H]6O[C@H](C(=O)O)[C@@H](O)[C@H](O)[C@H]6O)C(C)(C)C5CC[C@]43C)[C@@H]2C1 (stereo not given in full),Potency,[1],inactive
same,"activity change, negative = thiol reactive",[2],77.9% [at 11.5 µM]
same,"activity, negative = inhibition",[3],-2.3% [at 11.6 µM]
C#Cc1cnc2[nH]c(=O)n(C(CC)CC)c2n1,Potency,[1],18 µM (active)
same,Potency,[4],inactive
same,Potency,[3],inactive
CCC[C@@H]1C[C@@H](C(=O)N[C@@H]([C@H]2O[C@H](SC)[C@H](O)[C@@H](O)[C@@H]2O)[C@@H](C)O)N(C)C1,Potency,[1],inactive
same,Potency,[4],inactive
same,Potency,[2],inactive
same,Potency,[3],inactive
CC(C)(C)NCC(O)COc1cccc2c1CCCC2=O (stereo not given),Potency,[1],inactive
same,Potency,[4],inactive
same,Potency,[2],inactive
same,Potency,[3],inactive
OC[C@H]1O[C@@H](n2cnc3c(NCc4ccc(O)cc4)ncnc32)[C@H](O)[C@@H]1O,Potency,[1],inactive
same,Potency,[4],inactive
same,Potency,[2],inactive
same,Potency,[3],inactive
O=C(O)C[C@@H](NC(=O)c1cc(-c2ccc(-c3ccncc3)cc2)cs1)c1ccccc1,Potency,[4],6.75 µM (active)
same,Potency,[2],inactive
CCN[C@@H]1C[C@H](N)[C@@H](O[C@H]2OC(CN)=CC[C@H]2N)[C@H](O)[C@H]1O[C@H]1OC[C@](C)(O)[C@H](NC)[C@H]1O,Potency,[1],inactive
same,Potency,[4],inactive
same,Potency,[3],inactive
O=C(/C=C/c1ccc(O)cc1)OCC1=CC2OC(=O)C3=CO[C@@H](O[C@@H]4O[C@H](CO)[C@@H](O)[C@H](O)[C@H]4O)[C@H]1[C@@H]32 (stereo not given in full),Potency,[1],inactive
same,Potency,[4],inactive
same,Potency,[2],inactive
same,Potency,[3],inactive
CC(=O)Oc1cc2c(s1)CCN([C@H](C(=O)C1CC1)c1ccccc1F)C2,Potency,[1],inactive
same,Potency,[4],inactive
same,Potency,[3],inactive
C=CC(C)(O)CC/C=C(/C)C(=O)OC1C(OC2OCC(OC3OC(CO)C(O)C(O)C3O)C(OC3OCC(O)C(OC4OC(C)C(O)C(O)C4O)C3O)C2O)COC(OC(=O)C23CCC(C)(C)CC2C2=CCC4C5(C)CCC(OC6OC(CO)C(OC7OC(CO)C(O)C(OC8OCC(O)C(O)C8O)C7O)C(O)C6O)C(C)(C)C5CCC4(C)C2(C)CC3O)C1O (stereo not given),outcome,[1],inactive [at 9.73 µM]
same,"activity change, negative = inhibition",[4],3.07% [at 6.45 µM]
same,"activity change, negative = thiol reactive",[2],146% [at 6.41 µM]
same,"activity, negative = inhibition",[3],2.49% [at 6.45 µM]
COC(=O)[C@]12C(=O)C(C)=C(O)[C@@]1(C)C(C)=CC1[C@@]34CC[C@@H](OC(C)=O)C(C)(C)C3[C@H](C[C@]12C)OC4=O (stereo not given in full),Potency,[1],inactive
same,Potency,[4],inactive
same,Potency,[2],inactive
same,Potency,[3],inactive
COc1cccc(-n2nc(C(=O)O)cc2-c2ccc(C3CCCCC3)c(Cl)c2)c1,Potency,[4],inactive
same,Potency,[2],inactive
same,Potency,[3],inactive
O=C1Nc2ccc(O)cc2O[C@H]1O[C@@H]1O[C@H](CO)[C@@H](O)[C@H](O)[C@H]1O,Potency,[1],inactive
same,Potency,[4],inactive
same,Potency,[3],inactive
CC(=O)OC[C@]12[C@H](OC(C)=O)C(=O)[C@@H]3[C@@H](OC(C)=O)[C@@]14O[C@@]3(C)COC(=O)c1cccnc1[C@@H](C)[C@H](C)C(=O)O[C@@H]([C@H](OC(C)=O)[C@@H]2OC(C)=O)[C@]4(C)O,Potency,[1],inactive
same,Potency,[4],inactive
same,Potency,[2],inactive
same,Potency,[3],inactive
CCOc1c2c(c(OCC)c3ccccc13)C(=O)N(c1ccc(CC(=O)NS(=O)(=O)c3ccccc3)cc1)C2,Potency,[1],inactive
same,Potency,[4],inactive
same,Potency,[2],inactive
same,Potency,[3],12 µM (active)
COc1cc([C@@H]2Oc3c(OC)cc(CCCO)cc3[C@@H]2CO[C@@H]2O[C@H](CO)[C@@H](O)[C@H](O)[C@H]2O)ccc1O,Potency,[1],inactive
same,Potency,[4],inactive
same,Potency,[2],4.12 µM (active)
same,Potency,[3],inactive
CC(C)c1nc(N(C)S(C)(=O)=O)nc(-c2ccc(F)cc2)c1/C=C/[C@@H](O)C[C@@H](O)CC(=O)O,Potency,[1],inactive
same,Potency,[4],inactive
same,Potency,[2],inactive
same,Potency,[3],inactive
CC12CC34C=CC(=O)C(C)(CCC(=O)O)C3C(CC1C4)O2 (stereo not given),Potency,[1],inactive
same,Potency,[4],inactive
same,Potency,[2],inactive
same,Potency,[3],inactive
OC[C@H]1O[C@@H](OCCc2ccc(O)cc2)[C@H](O)[C@@H](O)[C@@H]1O,Potency,[1],inactive
same,Potency,[2],11.9 µM (active)
same,Potency,[3],inactive
C[C@@H]1O[C@@H](O[C@H]2[C@H](O[C@H]3[C@H](O[C@H]4CC[C@@]5(C=O)C(CC[C@]6(C)C5CC=C5C7CC(C)(C)C[C@@H](O)[C@]7(C)CC[C@]56C)C4(C)C)O[C@H](C(=O)O)[C@@H](O)[C@@H]3O)OC[C@@H](O)[C@@H]2O)[C@H](O)[C@H](O)[C@H]1O (stereo not given in full),Potency,[1],inactive
same,"activity change, negative = inhibition",[4],0.64% [at 11.6 µM]
same,"activity change, negative = thiol reactive",[2],114% [at 11.5 µM]
same,"activity, negative = inhibition",[3],3.37% [at 11.6 µM]
C[C@H]1CC[C@@]2(OC1)O[C@H]1CC3C4CC=C5C[C@H](O)C[C@@H](O[C@@H]6O[C@@H](C)[C@H](O)[C@@H](O)[C@H]6O[C@@H]6O[C@@H](C)[C@H](O)[C@@H](O)[C@H]6O)[C@]5(C)C4CC[C@]3(C)[C@H]1[C@@H]2C (stereo not given in full),Potency,[1],inactive
same,Potency,[4],inactive
same,Potency,[2],inactive
same,Potency,[3],inactive
